Data from ChEMBL document CHEMBL3988442, “University of Dundee, Small-Polar-MMV Screening Library” (2021).
Hit rate of the full screen: of about 67,000 compounds, about 300 (0.45%) showed an effect of 50% or more. The entries come from a sample that favours strong results as a whole.

The compounds below were run against Polyketide synthase Pks13 (Mycobacterium tuberculosis (strain ATCC 25618 / H37Rv)) (UniProt I6X8D2) (assay: Mycobacterium tuberculosis Polyketide synthase 13 Thioesterase (PKS13)). Settings: 30 µM.
Chain of Polyketide synthase Pks13 (Mycobacterium tuberculosis (strain ATCC 25618 / H37Rv)) (I6X8D2 whole entry): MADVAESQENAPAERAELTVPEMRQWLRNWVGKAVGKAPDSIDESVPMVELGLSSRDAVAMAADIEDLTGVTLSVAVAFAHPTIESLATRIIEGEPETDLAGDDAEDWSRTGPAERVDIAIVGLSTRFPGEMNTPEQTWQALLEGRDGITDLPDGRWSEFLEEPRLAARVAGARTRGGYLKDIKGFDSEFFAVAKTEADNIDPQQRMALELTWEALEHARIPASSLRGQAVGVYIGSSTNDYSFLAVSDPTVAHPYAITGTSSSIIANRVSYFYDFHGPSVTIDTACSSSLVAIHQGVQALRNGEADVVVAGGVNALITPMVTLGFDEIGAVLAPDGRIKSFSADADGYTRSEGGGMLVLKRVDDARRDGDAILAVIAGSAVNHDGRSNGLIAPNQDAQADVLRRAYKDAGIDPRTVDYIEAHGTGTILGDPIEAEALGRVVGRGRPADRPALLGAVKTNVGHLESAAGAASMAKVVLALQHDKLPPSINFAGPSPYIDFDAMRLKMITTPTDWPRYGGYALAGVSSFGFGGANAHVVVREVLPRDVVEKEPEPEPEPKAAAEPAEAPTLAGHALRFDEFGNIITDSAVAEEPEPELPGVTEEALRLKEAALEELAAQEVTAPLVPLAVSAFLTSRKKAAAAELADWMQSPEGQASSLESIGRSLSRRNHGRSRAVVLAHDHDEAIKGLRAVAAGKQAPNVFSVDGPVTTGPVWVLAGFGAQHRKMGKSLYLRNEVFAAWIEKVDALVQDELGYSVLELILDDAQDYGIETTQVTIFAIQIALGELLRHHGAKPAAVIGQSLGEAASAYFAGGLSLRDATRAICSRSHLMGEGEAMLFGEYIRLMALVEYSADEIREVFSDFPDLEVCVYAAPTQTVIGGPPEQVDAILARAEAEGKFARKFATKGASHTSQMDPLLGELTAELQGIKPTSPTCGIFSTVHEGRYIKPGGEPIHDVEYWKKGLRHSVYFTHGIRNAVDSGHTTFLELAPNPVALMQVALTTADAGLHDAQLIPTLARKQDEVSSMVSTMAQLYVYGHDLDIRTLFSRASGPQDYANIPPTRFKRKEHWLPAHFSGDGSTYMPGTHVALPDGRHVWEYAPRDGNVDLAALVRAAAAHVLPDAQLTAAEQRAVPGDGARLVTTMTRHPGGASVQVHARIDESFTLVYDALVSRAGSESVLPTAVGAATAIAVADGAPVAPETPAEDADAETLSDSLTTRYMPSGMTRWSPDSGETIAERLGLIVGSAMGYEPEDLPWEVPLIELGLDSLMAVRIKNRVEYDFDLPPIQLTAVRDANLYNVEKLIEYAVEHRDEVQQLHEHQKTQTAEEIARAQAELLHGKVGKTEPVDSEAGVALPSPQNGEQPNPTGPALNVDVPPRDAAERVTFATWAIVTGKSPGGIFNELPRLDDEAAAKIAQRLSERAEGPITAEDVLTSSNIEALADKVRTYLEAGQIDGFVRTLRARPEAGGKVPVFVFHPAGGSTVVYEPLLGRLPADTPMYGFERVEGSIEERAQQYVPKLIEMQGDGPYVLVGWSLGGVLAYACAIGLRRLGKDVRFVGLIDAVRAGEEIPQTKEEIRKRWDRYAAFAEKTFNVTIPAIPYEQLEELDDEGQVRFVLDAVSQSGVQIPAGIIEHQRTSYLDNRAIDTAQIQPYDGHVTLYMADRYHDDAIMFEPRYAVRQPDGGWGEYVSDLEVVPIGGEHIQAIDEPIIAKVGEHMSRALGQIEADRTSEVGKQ
Type: functional
Parameters: scale not given: in the data most compounds retested in dose-response had high values
`CN(C)C(=O)COC[C@@H]1CC[C@H]2[C@H](CCN2c2ncccn2)O1` showed a Percent Effect of -0.596%. In the case of `O=C(c1cccs1)N1C[C@@H]2OCCN(CC3CCCO3)[C@@H]2C1` (stereo partly drawn), the Percent Effect is reported as 8.57%. Compound `N#Cc1cccc(N2CCCC(CO)(CCOc3ccccc3)C2)n1` (stereo not drawn) has a Percent Effect of 132%. In the case of `Cc1cnc2c(C(=O)N3CCCC(OCc4ccccn4)C3)cnn2c1` (stereo not drawn), the Percent Effect is reported as 81.5%. Work on `Cn1cc(Br)c(C(=O)NCCn2cc(Br)cn2)n1` yielded a Percent Effect of -18.6%. In the case of `COc1ccc2nc(C3CC3)cc(C(=O)NCCc3nnc[nH]3)c2c1`, the Percent Effect is reported as -11.9%. Work on `CN(C)c1ncc2c(n1)C1(CCN(Cc3ccccc3)C1)COC2` (stereo not drawn) yielded a Percent Effect of -6.74%. In the case of `COc1ccc(CC(C)Nc2cccc(SC)c2)cc1` (stereo not drawn), the Percent Effect is reported as 57.2%. `CC(=O)N1[C@H](Cn2cncn2)C[C@@H]2CN(C(=O)NC3CC3)CC[C@@H]21` was tested, and the Percent Effect was 12.2%. With `COc1ccc2c(c1)c(-c1nc(N(C)C)ncc1CN)cn2C` the Percent Effect was -8.95%. Work on `O=c1ccc2c(n1CC1CCOCC1)CCN(Cc1ccoc1)CC2` yielded a Percent Effect of 52.6%. `CO[C@@H]1CC[C@@H](N(C)C(=O)c2cn3cc(C)ccc3n2)[C@H]1O` showed a Percent Effect of -0.591%. With `CC(C)(C)c1cc(NC(=O)CN2CCC(N3CCNC3=O)CC2)on1` the Percent Effect was 80.9%. Work on `CNC(=O)c1cc2c(nc1NCC(C)C)CCN(CC1CC1)CC2` yielded a Percent Effect of 51.6%. Work on `CCOCCN1Cc2ncn(C)c2C(COCC2CCOCC2)C1` (stereo not drawn) yielded a Percent Effect of 55.1%. `COCCNc1nc2c(c(NCCc3cccs3)n1)CCNCC2` showed a Percent Effect of -17.6%. Compound `O=C(c1ccco1)N1C[C@@H]2CCN(c3cccnc3)C[C@@H]2C1` has a Percent Effect of 18.9%. Compound `CCC[C@H]1CN(S(C)(=O)=O)C[C@@H]1NC(=O)Cc1ccc(OC)cc1` has a Percent Effect of -10.8%. For `Cc1cccc(OCc2ccc(C(=O)N3N=CCC3(O)C(F)(F)F)o2)c1` (stereo not drawn), the Percent Effect was 45.3%. `CC(C)[C@H](NC(=O)c1cccc(CCC(C)(C)O)c1)C(N)=O` was tested, and the Percent Effect was 5.12%. With `Cc1nc(N2CCCC2)ncc1C(=O)Nc1ccc(Br)cc1` the Percent Effect was -0.502%. `CCCNC(=O)CCNc1cncc(-n2nc(C)cc2C)n1` gave a Percent Effect of 52%. `CN(CCc1cccs1)C(=O)Nc1ccc2c(c1)C(=O)N(C)CC2` showed a Percent Effect of 31.9%. In the case of `Cc1noc(C)c1CN1C[C@@H]2CN(C(=O)c3cnccn3)C[C@@H]2C1`, the Percent Effect is reported as -42.1%. `Cc1ccc(C(=O)N2CCO[C@H]3[C@H](OCC4CCOCC4)CC[C@@H]32)o1` was tested, and the Percent Effect was -6.47%. `CCOCCC(=O)N1C[C@H]2CC[C@@H]1CN(c1ncccn1)C2` was tested, and the Percent Effect was -26.3%. `Cc1cc(S(=O)(=O)Nc2cccc(-n3cccc3)c2)sc1C(=O)O` was tested, and the Percent Effect was 74%. For `Cc1cccc(CN2C(=O)CC[C@@H]3[C@H]2CCN3C(=O)c2ccsc2)n1`, the Percent Effect was -13.6%. Compound `CCS(=O)(=O)NC[C@]12COC[C@H]1CN(Cc1cc(C)on1)C2` has a Percent Effect of -29.9%. In the case of `O=C(Nc1ccccc1)N1C[C@@H]2OCCN(C(=O)c3ccco3)[C@@H]2C1`, the Percent Effect is reported as -42.5%. In the case of `O=C(Cc1cccc(F)c1)N1CCc2ncnc(NC3CC3)c2CC1`, the Percent Effect is reported as 121%. Compound `Cc1cscc1C(=O)Nc1cc(CSCCO)ccn1` has a Percent Effect of 11.8%. In the case of `O=C(C1CC1)N1C[C@H]2CCCN(S(=O)(=O)c3cccc(F)c3)[C@H]2C1`, the Percent Effect is reported as -2.59%. Work on `Cc1cccc(CN2CC[C@H]3OCC[C@@]3(C(=O)N3CCCO3)C2)n1` yielded a Percent Effect of 8.33%. In the case of `O=C(c1cc2c([nH]c1=O)CCC2)N1CCCC1c1ccc(F)cc1` (stereo not drawn), the Percent Effect is reported as -4.09%. Compound `O=C(O)[C@]12CCCN(Cc3ccncc3)[C@@H]1CCN(c1cnccn1)C2` has a Percent Effect of -7.13%. `Cc1oncc1C(=O)N1CC[C@@H]2[C@@H]1CC(=O)N2Cc1cccnc1` showed a Percent Effect of 10.2%. `O=C(N[C@@H]1CN(Cc2ccccn2)[C@@H]2COC[C@@H]21)C1CCC1` was tested, and the Percent Effect was -11.8%. `CC(C)CN1C[C@H]2C[C@H](C(=O)NC3CCC3)[C@@H](C1)O2` showed a Percent Effect of 8.3%. `CC(Nc1cnn(C)c(=O)c1Cl)c1ccc(F)cc1` (stereo not drawn) was tested, and the Percent Effect was -8.28%. `Cc1ncc2c(n1)CN(CCCc1nc3ccccc3o1)CC2` showed a Percent Effect of 94.6%. For `NC(=O)C1CCN(c2nc3nccc(-c4ccccc4)c3c(=O)[nH]2)CC1`, the Percent Effect was -5.28%. With `Cn1cnc2c1C(COCC1CCOCC1)CN(C1CCOCC1)C2` (stereo not drawn) the Percent Effect was -38%. `Cc1cc(CNC(=O)c2ccno2)c(C)o1` was tested, and the Percent Effect was -13.1%. Work on `Cc1cccc(CN2C[C@H](OCc3csc(C)n3)[C@H]3COC[C@H]32)n1` yielded a Percent Effect of -2.96%. `NC(=O)C1CCN(c2cncc(-n3cccn3)n2)CC1` showed a Percent Effect of 9.01%. Work on `CNC(=O)c1cnc(/C=C/c2cc(OC)c(OC)c(OC)c2)s1` yielded a Percent Effect of 17.9%. For `COc1cccc(C(=O)N2CCc3c(nc(N)[nH]c3=O)C2)c1C`, the Percent Effect was 79.5%. `Cc1c(C(=O)N2CCS(=O)(=O)CC2)nnn1-c1ccc2ncccc2c1` showed a Percent Effect of -29.1%. Work on `CC(C)c1nccc([C@@H]2C[C@@H]3CCN(Cc4ccco4)C[C@H]3O2)n1` yielded a Percent Effect of -17.2%. Work on `Cc1ccnc(OC[C@]23COC[C@H]2CN(C(=O)c2ccnn2C)C3)n1` yielded a Percent Effect of -7.96%. `CCc1noc(CNc2ccc(CC(=O)N3CCSCC3)cc2)n1` gave a Percent Effect of -12.3%. In the case of `COCC(=O)N1CC[C@@H]2O[C@H](COCc3ccncc3)CC[C@@H]21`, the Percent Effect is reported as -12.9%. With `Cc1nc2c(Nc3cccc(C#N)c3)nc(N)nc2n1C` the Percent Effect was 58.8%. In the case of `Cn1cncc1CN1C[C@@H]2OCCN(c3ncccn3)[C@@H]2C1`, the Percent Effect is reported as -16.4%. Work on `Cc1nc(CNC(=O)NC(C)c2ccc3c(c2)OCCCO3)cs1` (stereo not drawn) yielded a Percent Effect of -3.62%. For `Cn1cc(Br)c(C(=O)NCCCn2cc(Br)cn2)n1`, the Percent Effect was 27.2%. In the case of `CCN(CCC(F)(F)F)C(=O)Nc1cccc(N2CCOCC2)c1`, the Percent Effect is reported as -2.57%. Work on `COC(=O)Cn1cccc(S(=O)(=O)N2CCC(C)CC2)c1=O` yielded a Percent Effect of 50.5%. Compound `COC(=O)CNC(=O)Cn1ccc2cccc(OC)c21` has a Percent Effect of -29.2%. Work on `O=C(c1cc2cc(F)ccc2[nH]1)N1CCC(Nc2cccnn2)CC1` yielded a Percent Effect of -12.9%. With `O=C(c1ccco1)N1CCC(n2nc(-c3ccco3)ccc2=O)CC1` the Percent Effect was 10.8%. Compound `Cc1oc(C(C)C)cc1C(=O)N1C[C@H]2CC[C@@H]1CN(C(=O)N(C)C)C2` has a Percent Effect of -5.27%. With `CCC[C@H]1CN(S(C)(=O)=O)C[C@@H]1NC(=O)c1ccc(COC)cc1` the Percent Effect was 125%. `O=C(Nc1cccnc1)[C@@H]1COC[C@H]2CN(C3CCCC3)C[C@H]21` was tested, and the Percent Effect was -9.56%. For `CCN1CCC(CNCc2c[nH]nc2C(C)(C)C)C1` (stereo not drawn), the Percent Effect was -27.2%. Work on `O=c1c(NCCCO)c(N2CCN(c3ccccc3)CC2)c1=O` yielded a Percent Effect of 4.71%. `Cc1nc2cc(C3CCN(C(=O)c4ccccn4)CC3)nn2c(O)c1C` showed a Percent Effect of -23.4%.
